Measurements reported in the supplement of paper PMC6555819.

tested on: VDR:RXRa (NR concentration 270 nM, RXRa partner concentration 90 nM); experiment: PBM binding z-score (relative to random genomic background probes); higher = stronger binding; sequences stand for … in GC…GCGATTGACAGCGTAGAATGAAGG
Method: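 Protein-binding microarray (Agilent 4x180K custom design, double-stranded 60-nt probes: 5' GC cap, 34-nt variable region, 24-nt constant primer region; full probe sequence given). Purified or IVT nuclear receptor:RXRα heterodimers (3:1 NR:RXRα, mostly 270:90 nM) or homodimers were incubated for 1 h in PBS with 2% milk and no ligand, then detected with Alexa488 antibodies. Fluorescence from o1-orientation probes (~5 replicates averaged) was converted to z-scores against 500 random hg19 background probes. Variable regions are seed direct-repeat (DR0–DR5) sites, all their single-nucleotide variants and half-site ablations.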

Q: Which PBM binding z-score does the source give for TCTAGTTGGTCAAAGGTCACTCACTCGAAATGCG here?
A: Its PBM binding z-score is 4.92.

Q: With ATATGTAGGTTATCGCGTCATTCAGTTTGCGCAT as the sequence, how does the PBM binding z-score read?
A: The PBM binding z-score was 0.798.

Q: GTACCAAGGTGAATAGGTCCTTGATGAGTAGGCG was tested. Which PBM binding z-score did it give?
A: Its PBM binding z-score is 0.968.

Q: With CATACTGGGCCAAGGTCATTGATCAGTCAAAGCA as the sequence, how does the PBM binding z-score read?
A: The PBM binding z-score was 3.48.

Q: For TCGAGTAGGTTAGCCGGGGCATTCAGCCAACATA, which PBM binding z-score is on record?
A: Its PBM binding z-score is 2.46.

Q: AGAATGAGGTTAAAATCAGGGAAACAGAATACAT was tested. Which PBM binding z-score did it give?
A: Its PBM binding z-score is 1.33.

Q: With CGAACTAGGTCATTGACAGGACACTGAATAGTAA as the sequence, how does the PBM binding z-score read?
A: The PBM binding z-score was 2.52.

Q: CCTGGTAGGTCAATGGTCAGCTAAAGCAGCTCGC was tested. Which PBM binding z-score did it give?
A: Its PBM binding z-score is 1.33.

Q: CCTAGTTGGTCAGGAGGACACACACCGGATATGA was tested. Which PBM binding z-score did it give?
A: Its PBM binding z-score is 0.204.

Q: ACTAACGGGTCAACGAGGTTATAGCACGCGTATA was tested. Which PBM binding z-score did it give?
A: Its PBM binding z-score is 7.41.

Q: For TCTTGTTGATCAGCAGGTTAAGAAAGCTGGCCAA, which PBM binding z-score is on record?
A: Its PBM binding z-score is 0.36.

Q: Which PBM binding z-score does the source give for TCTTGTAGATCAAGAGAGGTTAAGAAAGTGCGCT here?
A: The PBM binding z-score was 1.77.

Q: TAGCCTAGGTCATGGGCCGGTATACCACGCGAAC was tested. Which PBM binding z-score did it give?
A: The PBM binding z-score was 2.18.

Q: For AGTCAAAGTTCATCTAGTTAACGTAAGATATGCT, which PBM binding z-score is on record?
A: The PBM binding z-score was 4.86.

Q: CCTAACAGGCCAATCTGGGTCACTCAAGGCTTGA was tested. Which PBM binding z-score did it give?
A: The PBM binding z-score was 1.04.

Q: With CCTCGGAGGCCAGAAGGTCAGAGCTGTCCGCTTT as the sequence, how does the PBM binding z-score read?
A: The PBM binding z-score was 0.72.

Q: CCGACTGGGGCATAAGGCTACCATAAGCCAGCCC was tested. Which PBM binding z-score did it give?
A: The PBM binding z-score was -0.694.

Q: For TGTCAAAGTTCAAAGGTAACATAAGTATCCACAC, which PBM binding z-score is on record?
A: The PBM binding z-score was 5.14.

Q: With GCTGCTAGGTCAACTGATGGTCAGCGAAAGCTCG as the sequence, how does the PBM binding z-score read?
A: Its PBM binding z-score is 1.73.

Q: For ACAACGAGGGCACGCTGAGTTGATAGCAGAGTAG, which PBM binding z-score is on record?
A: The PBM binding z-score was 2.01.

Q: For ACTATTAGTTGACTTAGGGCAACCCATACGACGC, which PBM binding z-score is on record?
A: Its PBM binding z-score is 0.512.

Q: Which PBM binding z-score does the source give for AGAATGAGGCTATTAAGATCAGGGAATTGCGGTC here?
A: The PBM binding z-score was -0.0838.

Q: For CATACAGGGTCAGCAAGGCCAGAGTAGGGACGGC, which PBM binding z-score is on record?
A: The PBM binding z-score was 5.7.

Q: How did the PBM binding z-score turn out when GCGTACGGGTCAAAGGTTATAGCATGAATAGAAT was run?
A: Its PBM binding z-score is 5.59.

Q: TCTTATAGGTAAAAGGTGAAAGTCGGTGTGGTAA was tested. Which PBM binding z-score did it give?
A: The PBM binding z-score was 1.66.

Q: Which PBM binding z-score does the source give for CGAACTAGGTCAATGACAGTGAATCTCCGCACGC here?
A: Its PBM binding z-score is 1.15.

Q: With ACTCGGAGAACAAAGGTCAGAGCTACGCCAGTGA as the sequence, how does the PBM binding z-score read?
A: The PBM binding z-score was 2.77.

Q: How did the PBM binding z-score turn out when TTACCAAGGTGAGCTGACGTCGTTGATCCAACTC was run?
A: Its PBM binding z-score is -0.477.

Q: AGAATGAGGTGATACGTAGATCAGGGAAGAAAGT was tested. Which PBM binding z-score did it give?
A: The PBM binding z-score was -0.0206.

Q: How did the PBM binding z-score turn out when ACAGACAGGAGAGTGAAGGTAACTCAGCTGGACG was run?
A: Its PBM binding z-score is -0.068.

Q: For GCAGACAGGTGAAACGCAGGAAACTCAGGGTGGC, which PBM binding z-score is on record?
A: Its PBM binding z-score is -0.533.

Q: TAGCCTTGGTCATTGGGCCAGTATAGTACGCATC was tested. Which PBM binding z-score did it give?
A: Its PBM binding z-score is -0.419.

Q: With TAGCCTAGGTCATTGGGCCAGAATAGTACGCATC as the sequence, how does the PBM binding z-score read?
A: Its PBM binding z-score is 2.01.

Q: CAAACTAGGTCAAAGGTCATAGTCGAGCCAACCA was tested. Which PBM binding z-score did it give?
A: The PBM binding z-score was 6.71.

Q: For ATACCAAGGTGCTCGTGAGGTCGTTGATACTAAC, which PBM binding z-score is on record?
A: The PBM binding z-score was 2.34.

Q: ATCTGTAGGTTACATCCGGGTCATTCAGGCTATG was tested. Which PBM binding z-score did it give?
A: The PBM binding z-score was 4.16.

Q: How did the PBM binding z-score turn out when GCTATTAGTTGATAGGGCAACCGAATGATTCTCG was run?
A: Its PBM binding z-score is -0.195.

Q: How did the PBM binding z-score turn out when ATCCAAAGGTCGACGAGGTGAGTATACACCGTTT was run?
A: The PBM binding z-score was 5.23.

Q: With CCTACTGGGCCAAGGTCATTGATCAGTCAAAGCA as the sequence, how does the PBM binding z-score read?
A: The PBM binding z-score was 3.15.

Q: For GCTAGCAGGCCATTTGGGTTACTCAATGACGGGC, which PBM binding z-score is on record?
A: Its PBM binding z-score is -0.436.
